A selection: hits, their analogues and other compounds. The true share with any hit is near 4.2%.
Sfp inh: inhibitors of Bacillus subtilis Sfp phosphopantetheinyl transferase; Biochemical Sfp PPTase activity, qHTS; AID 1490; Potency, µM, inactives show largest response in the series, negative = inhibition, actives largely listed as inhibitors; Q9F4F7; 3.5% of 310,000 active;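 further: the enzyme is Sfp with the accession as filed and its product quenches rhodamine fluorescence; 0% = enzyme reaction without inhibitor and -100% = no enzyme wells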
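Compounds were incubated with enzyme (final 15 nM) for 15 min at room temperature before substrate addition started the reaction. Fluorescence at 525 nm excitation, 598 nm emission was recorded immediately and after 30 minutes.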
12-LOX inh: ALOX12 (human) lipoxygenase inhibition; P18054; purified 12hLO, xylenol orange hydroperoxide absorbance; Potency, µM (doses to about 108 µM), without a hit: top-dose activity change, negative = inhibition, hits mostly inhibitors; 1.1% of 580,000 active; AID 1671190
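Purified human 12hLO at 150 nM in 25 mM Hepes, 0.01% Triton X-100, pH 7.0, preincubated 15 min at room temperature with compound. Reaction started with 40 uM arachidonic acid, 30 min at room temperature. Hydroperoxide measured by Fe-xylenol orange, 573/405 nm absorbance ratio.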
VDR inhibitor: inhibitors of human vitamin D receptor | VDR-SRC2-3 peptide fluorescence polarization, 2 h | Potency, µM, without a hit: max response, negative = inhibition, usual class: inhibitors | 0.93% of 400,000 active | AID 504847
Target sequence (P11473 whole entry, looked up): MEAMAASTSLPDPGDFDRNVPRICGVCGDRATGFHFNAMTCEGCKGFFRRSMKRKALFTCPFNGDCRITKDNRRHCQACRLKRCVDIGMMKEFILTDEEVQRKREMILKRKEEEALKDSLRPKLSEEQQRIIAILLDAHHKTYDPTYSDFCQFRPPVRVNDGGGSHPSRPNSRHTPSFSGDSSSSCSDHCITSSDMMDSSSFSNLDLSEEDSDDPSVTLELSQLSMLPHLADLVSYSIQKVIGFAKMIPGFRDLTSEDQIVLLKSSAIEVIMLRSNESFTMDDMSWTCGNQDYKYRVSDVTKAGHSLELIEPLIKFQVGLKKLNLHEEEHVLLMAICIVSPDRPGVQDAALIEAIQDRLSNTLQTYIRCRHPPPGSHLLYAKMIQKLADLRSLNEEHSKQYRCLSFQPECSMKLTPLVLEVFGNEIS
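The screen uses fluorescence polarization to detect compounds that interfere with recruitment of the SRC2-3 coactivator peptide to VDR; plates are read after 2 h at room temperature.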
PLK1 PBD block: inhibitors of human PLK1 polo-box domain binding; AID 720504; Potency, µM, for inactives: max response, negative = inhibition, hits mostly inhibitors; Plk1 PBD binding of FITC phosphopeptide, fluorescence polarization; 2.8% of 360,000 active; further: series mostly up to about 57 µM; nearly all actives have a fitted effect of over 65% in size
* marks the source's active call; other numbers are inactive results; ? = inconclusive; · = no result given; ! = a repeat was not active; [ ] = dose if it differs, or a comment. The call rests on the fitted dose curve; in most records, active means well fitted curve in the direction sought with a large enough effect; inconclusive means small, poorly fitted or top-dose-only effect, or another doubt; inactive means no such curve, though single readings can be large; an effect the other way counts as inactive or inconclusive. Unless noted, on the % scale 0 is the no-effect control and ±100 the full control effect; potency means the concentration at half of the fitted maximal effect.

SMILES	Sfp inh	12-LOX inh	VDR inhibitor	PLK1 PBD block
COc1ccc(CCNC(=O)C2CCN(C(=O)c3ccc(Br)cc3)CC2)cc1	23%	-19%	?	27µM*
CCOC(=O)c1c(C)n(CCNC(C)=O)c2ccc(O)cc12	8%	-9%	-6%	0%
COc1ccc(-c2ccc(=O)n(Cc3cccc(Cl)c3)n2)cc1	-26%	-2%	-5%	-7%
COc1ccccc1C(=O)NCC(=O)NNc1ncnc(N)c1[N+](=O)[O-]	7.1µM*	·	·	·
S=C(c1ccc(Cl)cc1)N1CCN(Cc2ccccc2)CC1	-18%	?	16%	-16%
CC1=C(C(=O)Nc2ccccc2)C(c2ccncc2)C(C#N)=C(SCC(=O)NC(C)C)N1 (stereo not given)	?	0%	-9%	-5%
CN(C)c1ccc(CN2CC[C@H](c3nc4ccc(C(F)(F)F)cc4[nH]3)C2)cc1	·	-1%[176 µM]	·	·
O=C(CSc1nc(-c2ccc(F)cc2)nc2c1Cc1ccccc1O2)Nc1cccc(C(=O)O)c1	-21%	-17%	4%	11µM*
CN(C)CCCOC1(Cc2ccccc2)CCCCCC1	·	-9%[22.9 µM]	·	·
Cc1nn(Cc2c(F)cccc2Cl)c(=O)c2ccccc12	-2%	-15%	0%	-5%
Cc1cccc(C)c1NC(=S)Nc1ccc(Cl)c(Cl)c1	-2%	?	20%	-4%
Cc1ccc(S(=O)(=O)SCCCSS(=O)(=O)c2ccc(C)cc2)cc1	·	1.8µM*	50µM*	2.4µM*
O=C(COC(=O)CC1CC2CCC1C2)Nc1cccc(S(=O)(=O)NC2=NCCCCC2)c1 (stereo not given)	-3%	1%	?	21µM*
Oc1ccc(O)c(Cc2nc3ccccc3s2)c1	50µM*	?	-17%	-15%
COC[C@@H]1CN(Cc2ccc(F)c(OC)c2)C[C@H]1C(=O)NC1CC1	·	32%	·	·
COc1ccc(OC)c(CCNC(=O)Cn2sc3nc(C)cc(C)c3c2=O)c1	1.4µM*	·	·	·
Cc1cccc(N2CCN(c3cc(C(=O)O)c4cc(NC(=O)C(C)(C)C)ccc4n3)CC2)c1	·	14µM*	·	·
Cc1ccc(C(=O)NC(=S)Nc2cccc(NC(=O)c3ccccc3Cl)c2)cc1[N+](=O)[O-]	4%	?	-14%	-12%
O=C1CCCCC1Sc1nnc(Nc2ccccc2)s1 (stereo not given)	11%	0%	-15%	-1%
CC1=NN(C(=S)Nc2ccccc2)C(c2ccccc2)C1 (stereo not given)	-16%	8%	-4%	-2%
COc1ccc(C2Nc3ccc(NC(=O)CO)cc3C(=O)N2Cc2cccc(Cl)c2)cc1COc1ccc(NC(C)=O)cc1 (stereo not given)	·	·	-8%	·
c1cncc(C2SCCCS2)c1	·	9%	·	-6%
O=C(O)CSC1CC(=O)N(c2ccc(Cl)cc2)C1=O (stereo not given)	4%	-25%	-5%	-6%
COc1ccccc1N1CC(C(=O)OCc2nc(N)nc(Nc3ccccc3)n2)CC1=O (stereo not given)	·	-5%	-11%	-15%
FC(F)(F)c1ccc(Cl)c(N/N=C/c2ccc(Cl)cc2Cl)c1	·	40µM*	·	·
SMILES	Sfp inh	12-LOX inh	VDR inhibitor	PLK1 PBD block
O=C1CNc2ccc(C(=O)N3CCN(c4ccccn4)CC3)cc2N1	12%	44%	-28%	24µM*
O=C(NCCc1ccccc1)NC1CCCCC1	13%	6%	-3%	4%
C(=N\Nc1nc(-c2ccccc2)cs1)/c1cccs1	8.9µM*	?	19%	30µM*
C/C(=N\NC(=O)c1ccccc1)c1cc2cc([N+](=O)[O-])ccc2oc1=O	13%	?	-3%	24µM*
CC(C)C1Nc2ccc(C(=O)N3CCN(c4ccccn4)CC3)cc2NC1=O (stereo not given)	9%	25%	28%	-15%
O=C(NS(=O)(=O)c1ccccc1)c1ccccc1	27%	?	-11%	-3%
O=C(NC(=S)Nc1ccc(Cl)c(C(=O)O)c1)c1cccc(COc2ccccc2)c1	?	11µM*	-16%	?
CN1C/C(=C/c2ccc(B(O)O)cc2)C(=O)/C(=C/c2ccc(B(O)O)cc2)C1	?	?	4.5µM*	·
COc1cccc(CNC(=O)CCNC(=O)N2CCn3c2nc2ccccc23)c1	18%	2%	5%	-9%
CCOC(=O)c1cc2c(=O)n3ccccc3nc2n(Cc2ccco2)c1=NC(=O)c1cccnc1	35µM*	?	?	-16%
Cc1noc(-c2ccc3c(c2)OCO3)c1C(=O)NCCSCc1ccccc1	·	20µM*	·	·
COC(=O)/C=C1\S/C(=N/NC(=O)c2ccc(OC)cc2)NC1=O	10%	-10%	-7%	19µM*
COCCn1c(C)cc(C(=O)N[C@@H]2CN(C)C[C@H]2CN(C)C)c1C	·	78%	·	·
CC1=NOC(=O)/C1=C/c1ccc(O)cc1	40µM*	16µM*	?	9.5µM*
O=C(OCc1cc(=O)oc2cc(O)ccc12)c1n[nH]c2ccccc12	·	25µM*	·	·
NS(=O)(=O)c1cccc(NC(=O)c2cc3ccccc3o2)c1	1%	?	-15%	21µM*
CCOC(=O)C(=CNc1ccc(N2CCCCC2)c(S(=O)(=O)Nc2ccccc2OC)c1)C(=O)OCC	·	?	?	11µM*
CCOc1ccc(C2C(C(=O)Nc3ccccc3)=C(C)N=c3s/c(=C/c4cccc(OCC(=O)O)c4)c(=O)n32)cc1 (stereo not given)	79µM*	?	-24%	?
Cc1ccc(C(=O)N2CCCC(n3c(C)cnc3C3CCOCC3)C2)s1 (stereo not given)	·	44%	·	·
OCCN1CCN(C(=S)c2ccc(Cl)cc2)CC1	-78%	0%	?	6.7µM*
CCCCOc1ccc(C(=O)CCN2CCCCC2)cc1	-22%	-25%	4.5µM*	?
Cc1cc(C)nc(SCC(=O)c2ccc(C)c(C)c2)n1	-9%	15%	-6%	-1%
Cc1ccc(NS(=O)(=O)c2cc(N)ccc2Cl)c(C)c1	-20%	-20%	-17%	24µM*
COC(CNC(=O)c1cc(C)nn1-c1ccccc1)OC	23%	0%	-12%	24µM*
COc1ccccc1N(C)S(=O)(=O)c1ccc(C(=O)NCC(c2ccco2)N2CCCCC2)cc1 (stereo not given)	·	17%	7%	-3%
SMILES	Sfp inh	12-LOX inh	VDR inhibitor	PLK1 PBD block
COCCN=C1Sc2nc3ccc(C)cc3cc2CN1Cc1cccs1	22µM*	?	-15%	-16%
NS(=O)(=O)c1ccc(NC(=S)NC(=O)c2ccc3c(c2)OCO3)cc1	-7%	-25%	17%	-16%
O=C(c1ccc(N2CCN(C3CC(=O)N(Cc4cccs4)C3=O)CC2)cc1)c1cccnc1 (stereo not given)	0%	1%	-9%	1%
O=C(NCc1ccc2c(c1)OCO2)Nc1ccc2nsnc2c1	7%	-3%	-9%	-9%
O=C(NCCC(F)(F)F)C1=CN2CCN(Cc3cccc(Cl)c3)C(=O)N=C2O1	·	24%	·	·
COc1ccc(C=C2SC(=O)NC2=O)cc1OC	·	-21%	3%	-5%
Cc1ccc(N2NC(C)(c3cccs3)NC2=S)cc1 (stereo not given)	71µM*	?	?	?
Cc1cccc(N/N=C/c2ccc(C#N)cc2)c1	·	18µM*	·	·
O=[N+]([O-])c1ccc(Oc2cccc(C(F)(F)F)c2)nc1	13%	14%	?	27µM*
COc1c(C2CC(=O)Nc3c2ncn3-c2cccc(Cl)c2)cc2c(c1OC)OCO2 (stereo not given)	·	-17%	·	·
C=CCN1CCN(C(c2ccc(Cl)cc2)c2nnnn2CCc2ccc(OC)c(OC)c2)CC1 (stereo not given)	4%	-23%	-7%	-12%
CN1CCN(C(=S)c2cn(CCOc3ccccc3F)c3ccccc23)CC1	14%	-17%	-28%	?
N=C1C(c2ccccc2)=C(O)CN1c1cccc(S(N)(=O)=O)c1	34%	-2%	-20%	-13%

Screens as filed in PubChem BioAssay.
